ChEMBL document CHEMBL4513216, “Probing the Open Global Health Chemical Diversity Library for Multistage-Active Starting Points for Next-Generation Antimalarials” (ACS Infect Dis, 2020)
In all, about 68,000 compounds went through this assay and about 2,700 (4%) showed an effect of 50% or more. The full list was thinned out, with strong results kept by preference.

What follows are compounds tested on Plasmodium berghei (assay: Screen against P. berghei liver stage (PbLuc), transformed with Luciferase, at 2uM). Details: tested at 2 uM.
Format: functional, HepG2

Compound	INHIBITION
COC(=O)[C@H](CSC)Nc1nc(C2CCCC2)nc2c1cnn2C	43.28%
CC(C)Nc1cc(N2CCC(n3cc(CCO)nn3)CC2)ncn1	69.71%
Nc1nc(CN2CCCCC2Cn2cncn2)nc2ccccc12 (centres undefined)	-42.37%
CC(Cn1cncn1)NC(=O)NCC(C)(C)Cc1ccccc1 (centres undefined)	46.98%
CC(Cn1cncn1)NCc1csc2c1CCCC2 (centres undefined)	26.75%
Cn1cc(Br)c(=O)c(NS(=O)(=O)c2ccc(F)cc2)c1	55.04%
CCOCc1nn(CC2CC2)c2c1CN(Cc1cccs1)CC2	34.93%
CCc1n[nH]c(C2CN(C(=O)c3ccc4c(c3)COC4)CCO2)n1 (centres undefined)	-0.99%
Cc1nn(C)c(N2CCOCC2)c1CNCc1ccnc(N(C)C)c1	17.11%
CC(C)c1cc(C(=O)N2CCC3(CC2)c2ccccc2[C@@H](N)[C@@H]3O)cs1	16.28%
Cc1cnc(NC(=O)c2ccc(-n3ncc(C#N)c3N)cc2)s1	-50.69%
OC1(c2ccc(F)cc2)CCN(Cc2ccccc2N2CCCC2)CC1	58.02%
O=C(c1nn(-c2ccccc2F)cc1O)N1CCCCC1	-10.64%
O=C(c1ccncc1F)N1CCc2ncnc(C3CC3)c2CC1	21.67%
Cn1cc(C(=O)NCCc2ccc(OC3CCCC3)cc2)ccc1=O	-25.78%
Cc1ccc(C(=O)N(C)CC(=O)NCC(F)(F)F)cn1	71.4%
Cc1ccc(CN2CCOC3(CCN(C(=O)N4CCCC4)CC3)C2)cc1	33.35%
CNC(=O)c1nc(COc2c(C)occc2=O)no1	20.19%
O=C(NCCCN1CCN(c2ncccn2)CC1)Nc1ccccn1	7.62%
O=C(NCc1n[nH]c2c1CCCCC2)c1cnn2c1CCCC2	-23.38%
Cc1cc2n(n1)CC(CNCc1cc(C)on1)CN2 (centres undefined)	57%
O=C(CCC(F)(F)F)N1CCCC(c2ncc[nH]2)C1 (centres undefined)	-1.64%
CC(=O)Nc1nc(C(=O)N2CCCC(n3cncn3)C2)cs1 (centres undefined)	72.31%
CC(C)Nc1cccc(CC2CCN(C)C2)n1 (centres undefined)	-5.42%
CC(CNC(=O)c1c[nH]nn1)Oc1ccc(Cl)cc1 (centres undefined)	-4.64%
Cc1ccc(-c2cc(N)c(=O)n(CC(=O)NCC3CC3)n2)s1	36.17%
CN(C)c1ccc(CN2CCN(c3ccc(C#N)cc3)C(=O)C2)cn1	-13.81%

Compound	INHIBITION
O=C(NCCc1ccncc1)[C@H]1C[C@@H]2CCN(c3nncs3)C[C@H]2O1	62.15%
CCCc1nnsc1C(=O)N1CCCC1(C)C(=O)N1CCOCC1 (centres undefined)	5.76%
Cc1cc(C)nc(C2CCN(C(=O)CCn3nnc4ccccc43)C2)n1 (centres undefined)	13.22%
CNC(=O)Cc1ccc(NC(=O)NCC(C)c2ncc(C)s2)cc1 (centres undefined)	50.59%
Cc1ccc(NC(=O)NCCCc2n[nH]c(N)c2C#N)cc1	33.01%
Cc1ccc(CCN2CCCC23Cc2ccccc2CNC3=O)cc1 (centres undefined)	57.24%
Cc1n[nH]c(C)c1CCC(=O)NCC1CCOc2ccccc2C1 (centres undefined)	49.02%
CNC(=O)[C@@H]1COC[C@H]2CN(C(=O)c3cccc(OC)c3)C[C@H]21	11.6%
CCOC[C@H]1CC[C@H]2[C@H](CCN2C(=O)c2ccncc2F)O1	0.82%
CN(c1ccc(C(N)=O)nn1)C1CCC1	-35.26%
Cc1ccsc1CNC(=O)CSc1nnc[nH]1	5.98%
CCC(NC(=O)C1CCN(S(C)(=O)=O)CC1)c1ccc(C)cc1C (centres undefined)	20.49%
CN(C)C[C@H]1OC[C@@H]2CCN(C(=O)c3cccn3C)C[C@@H]21	8.65%
CNC(=O)c1ccc(OC)c(NCc2ncc(-c3cccs3)o2)c1	2.67%
CCc1ccc(C(=O)N2CCCN(Cc3csc(CC)n3)CC2)o1	50.61%
CN1CCCC(CCC(=O)NCCc2nnc(N)s2)C1 (centres undefined)	49.25%
CS(=O)(=O)Cc1ccc(Cl)cc1NCc1ccccc1F	0.13%
O=C(COCc1ccccc1)Nc1ccccn1	62.51%
O=S(=O)(c1cccnc1)N1C[C@H]2CC[C@@H](C1)N(Cc1ccccc1)C2	-11.31%
COc1ccc(COCC(O)CNC(=O)c2ccc(C)c(F)c2)cc1 (centres undefined)	-7.11%
OC(CNCCn1cccn1)c1ccc(F)c(F)c1 (centres undefined)	21.91%
O=C(N1CCCC1)N1C[C@@H]2CCNC[C@@H]21	32.05%
O=C(c1cscn1)N1CCC2(CN(Cc3ccsc3)C2)C1	-27.26%
O=C(NCCN1CCOCC1)c1cnc(Cc2ccc(F)cc2)s1	-42.16%
Cc1cc(C(=O)N(C)CC(F)(F)C(F)(F)F)ccc1-n1cncn1	49.78%
CC(NCc1ccccc1Br)c1ccc2[nH]c(=O)[nH]c2c1 (centres undefined)	20.28%
COC(=O)c1ccc(C(=O)NCc2ccc(Br)cc2)cn1	38.67%
